Tg IFNy HTS: inhibitors of Toxoplasma gondii growth with IFN-gamma | Toxoplasma gondii growth in IFN-gamma-treated host cells; stronger effect = lower value | activity change, negative = inhibition, % (concentration not given with the values) | 69,000 tested, 3.8% active | AID 1259416; in the data active means activity change below about -70%, passing the limit was not always enough;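 further: host cells are HeLa cells infected with Toxoplasma gondii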
Of the large screens only hits and unclear results are named; the others gave an inactive call; ! = a repeat was not active. The entries come from a sample that favours hits as a whole.

COc1ccc(-c2nc(N3CCN(c4ccc(F)cc4)CC3)c3ccccc3n2)cc1	none
Cc1cc(=O)n(CC(=O)N2C[C@H]3C[C@H](O)[C@H](O)C[C@H]3C2)c2ccccc12	none
O=c1c(-c2ccccc2)nnc2sc(-c3ccc4c(c3)OCCO4)nn12	none
CC12CCC(C(=O)N(CCCCN3CCN(c4ccccn4)CC3)C1=O)C2(C)C (centres undefined)	none
Cn1cnc(S(=O)(=O)N2CCCN(C(=O)OC(C)(C)C)CC2)c1	none
COc1ccc2c3c(n(C)c2c1)[C@H](CO)N(C(=O)Nc1ccc(F)cc1)CC31CCN(Cc2ccccn2)CC1	none
C[C@H]1CCCCO[C@H](CN(C)Cc2ccc3c(c2)OCO3)[C@@H](C)CN([C@@H](C)CO)C(=O)c2cc(NS(=O)(=O)c3cn(C)cn3)ccc2O1	none
COCCC(=O)c1nc(-c2cn(C(C)C)c(C)n2)n2ccccc12	none
Cc1ncc(CN2CCSCC2)c(CO)c1O	Tg IFNy HTS -76
Cc1ccc(S(=O)(=O)Nc2ccc3c(c2)C(=O)N([C@@H](C)CO)C[C@H](C)[C@H](CN(C)S(=O)(=O)c2cccs2)OCCCC[C@@H](C)O3)cc1	Tg IFNy HTS -99
Cc1cc(-c2ccc3c(c2)OCCO3)cnc1N	none
Cn1cnc2c1C(C(=O)O)CN(C(=O)c1ccc3c(c1)OCO3)C2 (centres undefined)	none
COCC12CCCOC1CCN(C(=O)C1=CCCC1)C2 (centres undefined)	Tg IFNy HTS -81
CC1(C)CC(=O)C(C(=O)CCCCC(=O)C2C(=O)CC(C)(C)CC2=O)C(=O)C1	none
Cc1c(CN(C)C(=O)c2cccc(C#CC(C)(C)O)c2)cnn1C	none
N=C(N=C(N)N)N1CCOCC1	none
CC(C)OC(=O)CSc1nnc(-c2ccc(O)cc2)n1C	none
COc1ccc(S(=O)(=O)N(C)CC(=O)O)cc1OC	none
COC(=O)c1ccc2nc(N)sc2c1	none
Cc1cccc(-c2nc(Cn3cnc4nc5c(cc4c3=O)CC(C)CC5)c(C)o2)c1 (centres undefined)	none
Cc1cnc(N2CC[C@H]3CN(CC(=O)N(C)C)S(=O)(=O)[C@@H]3CC2)nc1	none
O=C(NCCc1csc(-c2cccc(F)c2)n1)c1cccc(Br)c1	Tg IFNy HTS -81
CCSc1nc(CC(=O)NCCc2c[nH]c3ccccc23)cs1	none
COc1ccc(S(=O)(=O)Nc2ccc3c(c2)C(=O)N([C@@H](C)CO)C[C@H](C)[C@H](CN(C)Cc2ccc(C(F)(F)F)cc2)OCCCC[C@H](C)O3)cc1	Tg IFNy HTS -107
CC1=NOC(C(=O)Nc2cc(C)ccc2NC(=O)C2CCCCC2)C1 (centres undefined)	none
CN(C)C(=O)NCc1nnn2c1CN(CC1CCOCC1)CCC2	none
Cc1cc(-c2cnc(N)nc2)cc(C2CCN(C(=O)Cc3ccc(F)cc3)C2)n1 (centres undefined)	none
CCCN(c1ccc(F)cc1)c1nc(C(=O)OCC)nc2ccccc12	none
COc1ccccc1N1CCN(C(=O)C2CCCCC2)CC1	none
Cc1ccc(/C=N/NC(=O)c2ccccc2Oc2ccccc2)o1	none
CN(Cc1ccno1)C(=O)c1ccccc1C1CCNC1 (centres undefined)	none
CC(=O)Nc1ccc(NC(=O)Cn2c(=O)ccc3cc(S(=O)(=O)N4CCC(C)CC4)ccc32)cc1	none
O=C1CC(c2ccc(F)cc2)Cc2nc(NCC3CCCO3)ncc21 (centres undefined)	none
COCC#Cc1ccc2c(c1)O[C@H](CN(C)C(=O)C1CCOCC1)[C@H](C)CN([C@H](C)CO)S2(=O)=O	none
Cn1c(CNC(=O)C2CCC2)nc2c1CN(S(=O)(=O)c1ccc(F)cc1)CC2	none
O=c1c2c3ccccc3[nH]c2c2cccc3c2n1CC3	Tg IFNy HTS -89.3
COc1ccc(S(=O)(=O)N(C)C[C@H]2OCCCC[C@H](C)Oc3ccc(NC(=O)Cc4ccccc4)cc3C(=O)N([C@H](C)CO)C[C@@H]2C)cc1	Tg IFNy HTS -84
Cc1nc(-c2cc(NCc3ccccn3)nc3[nH]ccc23)cc(C(C)C)n1	none
CCOC(=O)NC(=O)c1cn(Nc2ncc(C(F)(F)F)cc2Cl)c(=O)[nH]c1=O	none
CC(C)NC(=O)Nc1ccc2c(c1)C(=O)N([C@@H](C)CO)C[C@@H](C)[C@H](CN(C)C(=O)C1CCCCC1)OCCCC[C@H](C)O2	none
O=C(CSc1n[nH]c(=O)n1C1Cc2ccccc2C1)N1CCOCC1	none
COc1ccc(C2(NC(=O)c3cnc(N4CCOCC4)nc3)CCCC2)cc1	Tg IFNy HTS -80
COc1cccc(-c2ccc(C3[C@@H]4CN(C(=O)Nc5ccccc5F)C[C@H]3N4)cc2)c1 (some centres undefined)	Tg IFNy HTS -74!
CCOC(=O)c1[nH]c2cc(Cl)cc(Cl)c2c1CCC(=O)O	none
Fc1ccc(C(F)(F)F)cc1CN1CCCC1c1ccccn1 (centres undefined)	none
CCc1ccc(S(=O)(=O)Nc2ccc3c(c2)CCC(=O)N3CC(C)C)cc1	Tg IFNy HTS -90
CCCCc1nc2cc(/C=C/C(=O)NO)ccc2n1CCN(CC)CC	Tg IFNy HTS -82
COC(=O)c1sccc1NC(=O)c1ccno1	none
COc1ccc(-c2ccc(C3[C@@H]4CN(C(=O)c5ccc(F)cc5)C[C@H]3N4)cc2)cc1 (some centres undefined)	none
O=C(Nc1csc(-c2ccc(Cl)cc2)c1)c1cccnc1Oc1ccc(Cl)cc1	none
O=C(NCC1CCCCC1)[C@H]1[C@H](CO)[C@H]2Cn3c(cccc3=O)[C@@H]1N2C(=O)c1ccncc1	none
Cc1noc(C)c1NC(=O)Nc1ccc2c(c1)C(=O)N([C@@H](C)CO)C[C@@H](C)[C@H](CN(C)S(=O)(=O)c1cccs1)OCCCC[C@@H](C)O2	none
COc1cc(Nc2nc(SCc3ccc(Cl)cc3)nc3ccccc23)cc(OC)c1	none
C[C@@H]1O[C@@H](OC[C@H]2O[C@@H](Oc3c(-c4ccc(O)c(O)c4)oc4cc(O)cc(O)c4c3=O)[C@H](O)[C@@H](O)[C@@H]2O)[C@H](O)[C@H](O)[C@H]1O	none
O=c1[nH]c(=O)n([C@H]2C[C@H](O)[C@@H](CO)O2)cc1I	none
Cc1cccc(-c2c3c(=O)n(C)c(=O)n(C)c3c3nnc4ccccc4n23)c1	none
COc1ccc(-c2nc3c(s2)CN(S(=O)(=O)c2cc(OC)ccc2OC)CC3)cc1	Tg IFNy HTS -120
